# Test results published in article PMC7862700, “An all-to-all approach to the identification of sequence-specific readers for epigenetic DNA modifications on cytosine”.
# How the values were obtained:
# Experiment in all cases: DAPPL (digital affinity profiling via proximity ligation, sequencing); 10 mM Tris-HCl pH 7.5, 50 mM NaCl, 1 mM DTT, 4% glycerol, room temperature, 30 min; GST-TFs on glutathione beads, 16-mer random dsDNA library, 0.1% formaldehyde crosslink after washing; high values mean tight binding
# FLI1 = molecular target: T1, FLI1 (Homo sapiens, UniProt Q01543 1-452); conditions: protein: recombinant; tags: N-terminal GST; dsDNA, one strand shown
# T1 sequence: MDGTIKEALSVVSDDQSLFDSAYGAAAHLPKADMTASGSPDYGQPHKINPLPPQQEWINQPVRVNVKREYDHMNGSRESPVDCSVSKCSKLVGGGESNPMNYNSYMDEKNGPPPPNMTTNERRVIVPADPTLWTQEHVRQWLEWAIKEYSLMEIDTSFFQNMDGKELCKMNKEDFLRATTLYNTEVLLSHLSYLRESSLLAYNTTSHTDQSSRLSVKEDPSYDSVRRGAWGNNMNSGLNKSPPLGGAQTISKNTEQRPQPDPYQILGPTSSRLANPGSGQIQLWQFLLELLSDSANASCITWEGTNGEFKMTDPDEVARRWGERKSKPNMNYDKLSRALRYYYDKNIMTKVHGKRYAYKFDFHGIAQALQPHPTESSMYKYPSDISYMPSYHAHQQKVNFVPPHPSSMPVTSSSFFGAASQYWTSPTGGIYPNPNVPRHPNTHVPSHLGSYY
# Summary of the method: (§1)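 Each value of binding signal is a hexamer's read frequency for a factor divided by the same hexamer's frequency in the tag-only sample. Barcoded, bead-captured GST fusions of human transcription factors made in yeast were pooled with that sample and incubated with 200 nmole of a random double-stranded 16-mer DNA library in Tris/NaCl/DTT/glycerol buffer at room temperature for 30 min. Washing, 0.1% formaldehyde crosslinking, proximity ligation, PCR and Illumina NextSeq500 sequencing followed.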
# ELK1 = molecular target: T2, ELK1 (Homo sapiens, UniProt P19419 1-428); conditions: protein: recombinant; tags: N-terminal GST; dsDNA, one strand shown
# T2 sequence: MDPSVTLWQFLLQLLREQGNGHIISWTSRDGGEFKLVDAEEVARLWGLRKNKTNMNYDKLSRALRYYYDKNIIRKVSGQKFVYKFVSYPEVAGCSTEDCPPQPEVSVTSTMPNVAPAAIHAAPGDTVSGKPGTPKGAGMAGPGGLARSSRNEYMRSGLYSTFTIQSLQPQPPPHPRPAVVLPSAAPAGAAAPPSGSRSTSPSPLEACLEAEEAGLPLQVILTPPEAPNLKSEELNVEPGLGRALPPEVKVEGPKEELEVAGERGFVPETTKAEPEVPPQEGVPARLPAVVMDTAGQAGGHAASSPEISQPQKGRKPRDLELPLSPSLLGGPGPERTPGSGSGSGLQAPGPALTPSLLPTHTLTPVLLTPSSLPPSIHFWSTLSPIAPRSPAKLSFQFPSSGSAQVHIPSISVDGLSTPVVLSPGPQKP
# Summary of the method: as §1
# GABPA = molecular target: T3, GABPA (Homo sapiens, UniProt Q06546 1-454); conditions: protein: recombinant; tags: N-terminal GST; dsDNA, one strand shown
# T3 sequence: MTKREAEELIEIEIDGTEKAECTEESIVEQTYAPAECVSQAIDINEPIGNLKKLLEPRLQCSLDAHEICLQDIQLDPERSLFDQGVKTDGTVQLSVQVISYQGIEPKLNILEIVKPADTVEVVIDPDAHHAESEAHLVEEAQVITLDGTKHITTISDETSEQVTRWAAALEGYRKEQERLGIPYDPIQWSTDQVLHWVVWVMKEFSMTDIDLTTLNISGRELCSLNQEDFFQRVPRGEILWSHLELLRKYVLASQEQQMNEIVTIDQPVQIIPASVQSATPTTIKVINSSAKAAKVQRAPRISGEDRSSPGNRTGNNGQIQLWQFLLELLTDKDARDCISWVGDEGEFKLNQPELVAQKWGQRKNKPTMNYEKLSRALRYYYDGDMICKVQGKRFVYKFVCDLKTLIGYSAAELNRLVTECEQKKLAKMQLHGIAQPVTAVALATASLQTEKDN
# Summary of the method: as §1
# ERG = molecular target: T4, ERG (Homo sapiens, UniProt P11308 1-479); conditions: protein: recombinant; tags: N-terminal GST; dsDNA, one strand shown
# T4 sequence: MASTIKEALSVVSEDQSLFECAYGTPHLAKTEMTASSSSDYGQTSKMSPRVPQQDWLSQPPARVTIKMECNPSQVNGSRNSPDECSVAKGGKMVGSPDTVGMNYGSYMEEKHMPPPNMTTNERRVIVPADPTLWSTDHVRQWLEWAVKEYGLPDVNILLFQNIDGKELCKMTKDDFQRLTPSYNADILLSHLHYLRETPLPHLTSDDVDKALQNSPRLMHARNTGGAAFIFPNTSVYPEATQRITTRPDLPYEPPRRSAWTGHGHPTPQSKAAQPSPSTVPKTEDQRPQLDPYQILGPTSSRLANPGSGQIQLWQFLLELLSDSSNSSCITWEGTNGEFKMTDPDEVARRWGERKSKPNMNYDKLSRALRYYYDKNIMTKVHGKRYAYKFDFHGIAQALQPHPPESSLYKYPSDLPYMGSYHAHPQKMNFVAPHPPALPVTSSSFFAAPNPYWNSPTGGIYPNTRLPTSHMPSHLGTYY
# Summary of the method: as §1
# ELF1 = ELF1 (Homo sapiens, UniProt P32519 1-619); conditions: protein: recombinant; tags: N-terminal GST; dsDNA, one strand shown
# Sequence of ELF1 (P32519 whole entry): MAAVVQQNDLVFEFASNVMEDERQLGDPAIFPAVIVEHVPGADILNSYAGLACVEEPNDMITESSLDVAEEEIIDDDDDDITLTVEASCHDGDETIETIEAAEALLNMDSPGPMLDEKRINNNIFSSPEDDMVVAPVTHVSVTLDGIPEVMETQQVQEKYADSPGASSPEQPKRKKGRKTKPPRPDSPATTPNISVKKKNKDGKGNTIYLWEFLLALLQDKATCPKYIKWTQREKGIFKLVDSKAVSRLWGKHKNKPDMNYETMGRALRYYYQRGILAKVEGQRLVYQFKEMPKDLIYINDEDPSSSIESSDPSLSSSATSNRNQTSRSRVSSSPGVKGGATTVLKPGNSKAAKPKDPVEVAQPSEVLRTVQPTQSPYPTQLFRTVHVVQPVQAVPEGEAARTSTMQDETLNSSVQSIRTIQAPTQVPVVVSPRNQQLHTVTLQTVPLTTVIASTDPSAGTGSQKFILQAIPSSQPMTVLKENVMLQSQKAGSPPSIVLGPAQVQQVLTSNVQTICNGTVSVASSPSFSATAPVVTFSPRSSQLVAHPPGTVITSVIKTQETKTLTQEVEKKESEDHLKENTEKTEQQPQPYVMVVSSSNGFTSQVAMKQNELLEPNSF
# Summary of the method: as §1
# EHF = molecular target: T5, EHF (Homo sapiens, UniProt Q9NZC4 1-300); conditions: protein: recombinant; tags: N-terminal GST; dsDNA, one strand shown
# T5 sequence: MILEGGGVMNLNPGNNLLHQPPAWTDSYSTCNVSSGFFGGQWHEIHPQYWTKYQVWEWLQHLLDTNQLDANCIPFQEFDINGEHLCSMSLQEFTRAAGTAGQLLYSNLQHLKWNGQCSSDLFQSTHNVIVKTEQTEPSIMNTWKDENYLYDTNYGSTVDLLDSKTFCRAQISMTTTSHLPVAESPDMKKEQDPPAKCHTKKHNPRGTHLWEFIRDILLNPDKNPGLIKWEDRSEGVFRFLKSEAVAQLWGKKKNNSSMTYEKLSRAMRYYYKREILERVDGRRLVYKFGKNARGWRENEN
# Summary of the method: as §1
# SPI1 = SPI1 (Homo sapiens, UniProt P17947 1-270); conditions: protein: recombinant; tags: N-terminal GST; dsDNA, one strand shown
# Summary of the method: as §1
# SPIB = SPIB (Homo sapiens, UniProt Q01892 1-262); conditions: protein: recombinant; tags: N-terminal GST; dsDNA, one strand shown
# Sequence of SPIB (Q01892 whole entry): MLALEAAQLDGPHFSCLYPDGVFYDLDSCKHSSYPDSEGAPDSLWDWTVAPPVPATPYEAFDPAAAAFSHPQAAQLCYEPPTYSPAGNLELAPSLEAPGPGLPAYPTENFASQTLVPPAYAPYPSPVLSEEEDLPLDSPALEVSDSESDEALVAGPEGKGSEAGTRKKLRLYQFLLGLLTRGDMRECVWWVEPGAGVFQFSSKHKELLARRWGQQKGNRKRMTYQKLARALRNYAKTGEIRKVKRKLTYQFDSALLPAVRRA
# Summary of the method: as §1
# ELK3 = molecular target: T6, ELK3 (Homo sapiens, UniProt P41970 1-407); conditions: protein: recombinant; tags: N-terminal GST; dsDNA, one strand shown
# T6 sequence: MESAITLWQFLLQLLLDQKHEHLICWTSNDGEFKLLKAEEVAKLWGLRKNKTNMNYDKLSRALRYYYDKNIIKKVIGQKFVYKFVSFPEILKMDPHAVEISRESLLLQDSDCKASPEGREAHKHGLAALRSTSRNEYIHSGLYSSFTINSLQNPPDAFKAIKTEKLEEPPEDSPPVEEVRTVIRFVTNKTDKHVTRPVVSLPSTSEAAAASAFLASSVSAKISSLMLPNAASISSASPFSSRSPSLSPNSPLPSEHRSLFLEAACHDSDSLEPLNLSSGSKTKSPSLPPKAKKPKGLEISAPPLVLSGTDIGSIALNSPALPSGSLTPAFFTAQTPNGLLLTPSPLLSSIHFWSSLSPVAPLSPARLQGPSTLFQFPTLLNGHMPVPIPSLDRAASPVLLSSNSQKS
# Summary of the method: as §1
# FEV = molecular target: T7, FEV (Homo sapiens, UniProt Q99581 1-238); conditions: protein: recombinant; tags: N-terminal GST; dsDNA, one strand shown
# T7 sequence: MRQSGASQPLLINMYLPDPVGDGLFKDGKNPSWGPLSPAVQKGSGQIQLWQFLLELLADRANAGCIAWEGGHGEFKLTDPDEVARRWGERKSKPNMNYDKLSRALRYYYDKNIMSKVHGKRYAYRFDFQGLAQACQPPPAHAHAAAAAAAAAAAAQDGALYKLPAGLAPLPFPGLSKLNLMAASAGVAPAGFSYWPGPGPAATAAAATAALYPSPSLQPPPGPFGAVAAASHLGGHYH
# Summary of the method: as §1
# ETV5 = ETV5 (Homo sapiens, UniProt P41161 1-510); conditions: protein: recombinant; tags: N-terminal GST; dsDNA, one strand shown
# Sequence of ETV5 (P41161 whole entry): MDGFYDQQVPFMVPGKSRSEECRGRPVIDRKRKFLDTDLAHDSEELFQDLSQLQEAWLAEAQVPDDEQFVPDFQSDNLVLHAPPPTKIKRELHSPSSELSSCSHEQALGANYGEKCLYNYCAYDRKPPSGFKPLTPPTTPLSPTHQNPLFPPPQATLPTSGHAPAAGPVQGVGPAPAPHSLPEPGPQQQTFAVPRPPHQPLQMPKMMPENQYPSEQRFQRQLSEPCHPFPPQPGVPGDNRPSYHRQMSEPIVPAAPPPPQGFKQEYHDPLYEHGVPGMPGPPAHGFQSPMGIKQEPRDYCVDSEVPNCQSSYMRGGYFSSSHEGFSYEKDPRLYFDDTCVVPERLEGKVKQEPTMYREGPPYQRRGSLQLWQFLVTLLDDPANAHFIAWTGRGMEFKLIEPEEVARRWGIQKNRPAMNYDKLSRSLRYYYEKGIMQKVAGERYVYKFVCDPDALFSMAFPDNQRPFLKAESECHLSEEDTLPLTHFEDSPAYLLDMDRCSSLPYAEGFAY
# Summary of the method: as §1
# HSF1 = HSF1 (Homo sapiens, UniProt Q00613 1-529); conditions: protein: recombinant; tags: N-terminal GST; chain copies: 3; dsDNA, one strand shown
# Sequence of HSF1 (Q00613 whole entry): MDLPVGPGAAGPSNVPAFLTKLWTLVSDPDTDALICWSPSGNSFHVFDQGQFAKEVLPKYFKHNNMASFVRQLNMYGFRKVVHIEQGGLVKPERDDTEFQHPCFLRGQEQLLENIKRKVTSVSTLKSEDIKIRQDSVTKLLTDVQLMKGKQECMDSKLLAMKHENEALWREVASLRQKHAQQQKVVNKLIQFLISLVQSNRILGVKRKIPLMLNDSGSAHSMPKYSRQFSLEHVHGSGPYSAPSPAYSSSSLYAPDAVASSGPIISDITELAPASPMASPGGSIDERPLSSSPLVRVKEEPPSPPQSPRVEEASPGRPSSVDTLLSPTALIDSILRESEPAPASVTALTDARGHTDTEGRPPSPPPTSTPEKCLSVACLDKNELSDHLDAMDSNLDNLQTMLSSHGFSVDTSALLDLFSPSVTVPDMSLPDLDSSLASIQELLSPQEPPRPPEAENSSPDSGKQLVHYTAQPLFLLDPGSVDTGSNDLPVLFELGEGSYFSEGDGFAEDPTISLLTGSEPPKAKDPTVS
# Summary of the method: as §1
# SPIC = molecular target: T8, SPIC (Homo sapiens, UniProt Q8N5J4 1-248); conditions: protein: recombinant; tags: N-terminal GST; dsDNA, one strand shown
# T8 sequence: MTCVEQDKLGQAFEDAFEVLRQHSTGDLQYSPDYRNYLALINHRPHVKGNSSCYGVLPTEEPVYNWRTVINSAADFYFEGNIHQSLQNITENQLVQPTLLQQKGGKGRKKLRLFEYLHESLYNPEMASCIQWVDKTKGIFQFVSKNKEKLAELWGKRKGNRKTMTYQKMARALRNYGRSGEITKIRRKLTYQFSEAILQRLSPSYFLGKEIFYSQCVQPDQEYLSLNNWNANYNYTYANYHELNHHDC
# Summary of the method: as §1
# ELF4 = ELF4 (Homo sapiens, UniProt Q99607 1-663); conditions: protein: recombinant; tags: N-terminal GST; dsDNA, one strand shown
# Sequence of ELF4 (Q99607 whole entry): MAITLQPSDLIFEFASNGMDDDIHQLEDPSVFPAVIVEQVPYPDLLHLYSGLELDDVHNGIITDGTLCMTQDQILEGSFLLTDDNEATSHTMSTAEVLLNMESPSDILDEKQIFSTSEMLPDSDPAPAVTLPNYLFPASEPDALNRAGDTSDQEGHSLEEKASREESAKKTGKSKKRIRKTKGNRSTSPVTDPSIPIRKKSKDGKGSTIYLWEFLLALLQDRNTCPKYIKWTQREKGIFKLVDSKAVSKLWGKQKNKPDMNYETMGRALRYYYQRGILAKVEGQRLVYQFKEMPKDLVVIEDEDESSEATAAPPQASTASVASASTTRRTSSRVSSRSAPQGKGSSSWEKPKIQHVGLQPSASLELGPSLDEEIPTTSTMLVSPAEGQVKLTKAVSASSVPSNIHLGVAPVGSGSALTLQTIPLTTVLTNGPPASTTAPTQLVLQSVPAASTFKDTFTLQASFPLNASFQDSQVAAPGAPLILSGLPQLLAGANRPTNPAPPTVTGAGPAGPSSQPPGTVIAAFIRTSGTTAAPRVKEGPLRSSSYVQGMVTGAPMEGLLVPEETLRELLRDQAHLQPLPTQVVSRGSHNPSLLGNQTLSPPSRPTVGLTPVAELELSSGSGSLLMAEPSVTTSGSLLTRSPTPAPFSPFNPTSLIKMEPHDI
# Summary of the method: as §1
# ELK4 = molecular target: T9, ELK4 (Homo sapiens, UniProt P28324-2 1-405); conditions: protein: recombinant; tags: N-terminal GST; dsDNA, one strand shown
# T9 sequence: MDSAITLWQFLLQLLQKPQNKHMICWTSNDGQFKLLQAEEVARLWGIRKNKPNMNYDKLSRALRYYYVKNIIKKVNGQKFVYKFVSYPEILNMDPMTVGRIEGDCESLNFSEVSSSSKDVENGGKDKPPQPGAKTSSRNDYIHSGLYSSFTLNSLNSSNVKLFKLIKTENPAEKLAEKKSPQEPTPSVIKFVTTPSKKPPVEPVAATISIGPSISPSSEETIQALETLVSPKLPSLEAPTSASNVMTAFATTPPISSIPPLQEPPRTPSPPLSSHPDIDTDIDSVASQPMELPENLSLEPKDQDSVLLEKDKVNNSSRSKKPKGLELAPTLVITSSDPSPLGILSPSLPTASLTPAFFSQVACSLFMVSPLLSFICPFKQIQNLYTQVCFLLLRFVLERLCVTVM
# Summary of the method: as §1
# ETV2 = molecular target: T10, ETV2 (Homo sapiens, UniProt O00321 1-342); conditions: protein: recombinant; tags: N-terminal GST; dsDNA, one strand shown
# T10 sequence: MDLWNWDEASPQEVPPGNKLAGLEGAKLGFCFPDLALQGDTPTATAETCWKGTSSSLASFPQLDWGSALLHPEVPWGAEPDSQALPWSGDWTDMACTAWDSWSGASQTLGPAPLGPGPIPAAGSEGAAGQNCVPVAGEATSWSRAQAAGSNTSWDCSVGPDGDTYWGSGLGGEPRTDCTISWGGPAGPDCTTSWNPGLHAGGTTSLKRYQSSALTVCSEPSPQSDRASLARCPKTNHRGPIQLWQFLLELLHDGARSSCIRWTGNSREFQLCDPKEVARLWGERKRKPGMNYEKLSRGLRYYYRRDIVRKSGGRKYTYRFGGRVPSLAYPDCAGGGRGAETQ
# Summary of the method: as §1
# ELF3 = molecular target: T11, ELF3 (Homo sapiens, UniProt P78545 1-371); conditions: protein: recombinant; tags: N-terminal GST; dsDNA, one strand shown
# T11 sequence: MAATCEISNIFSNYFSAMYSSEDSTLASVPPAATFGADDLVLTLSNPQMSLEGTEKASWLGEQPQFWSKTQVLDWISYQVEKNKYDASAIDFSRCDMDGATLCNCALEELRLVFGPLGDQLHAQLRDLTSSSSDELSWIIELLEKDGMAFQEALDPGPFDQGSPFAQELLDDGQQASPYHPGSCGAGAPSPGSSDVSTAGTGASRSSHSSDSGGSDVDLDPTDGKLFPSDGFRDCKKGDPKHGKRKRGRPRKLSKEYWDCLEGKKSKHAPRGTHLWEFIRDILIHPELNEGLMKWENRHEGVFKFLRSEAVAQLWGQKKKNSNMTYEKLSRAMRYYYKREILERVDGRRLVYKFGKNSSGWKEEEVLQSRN
# Summary of the method: as §1
# CRX = CRX (Homo sapiens, UniProt O43186 1-299); conditions: protein: recombinant; tags: N-terminal GST; dsDNA, one strand shown
# Sequence of CRX (O43186 whole entry): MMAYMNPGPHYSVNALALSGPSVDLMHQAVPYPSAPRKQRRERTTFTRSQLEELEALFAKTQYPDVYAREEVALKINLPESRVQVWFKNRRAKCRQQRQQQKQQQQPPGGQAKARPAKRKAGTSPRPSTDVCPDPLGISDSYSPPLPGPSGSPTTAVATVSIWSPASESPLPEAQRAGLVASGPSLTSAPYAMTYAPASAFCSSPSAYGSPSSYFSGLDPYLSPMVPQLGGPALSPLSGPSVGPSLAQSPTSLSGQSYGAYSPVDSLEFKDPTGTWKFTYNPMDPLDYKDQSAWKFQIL
# Summary of the method: as §1
# ETV1 = ETV1 (Homo sapiens, UniProt P50549 1-477); conditions: protein: recombinant; tags: N-terminal GST; dsDNA, one strand shown
# Sequence of ETV1 (P50549 whole entry): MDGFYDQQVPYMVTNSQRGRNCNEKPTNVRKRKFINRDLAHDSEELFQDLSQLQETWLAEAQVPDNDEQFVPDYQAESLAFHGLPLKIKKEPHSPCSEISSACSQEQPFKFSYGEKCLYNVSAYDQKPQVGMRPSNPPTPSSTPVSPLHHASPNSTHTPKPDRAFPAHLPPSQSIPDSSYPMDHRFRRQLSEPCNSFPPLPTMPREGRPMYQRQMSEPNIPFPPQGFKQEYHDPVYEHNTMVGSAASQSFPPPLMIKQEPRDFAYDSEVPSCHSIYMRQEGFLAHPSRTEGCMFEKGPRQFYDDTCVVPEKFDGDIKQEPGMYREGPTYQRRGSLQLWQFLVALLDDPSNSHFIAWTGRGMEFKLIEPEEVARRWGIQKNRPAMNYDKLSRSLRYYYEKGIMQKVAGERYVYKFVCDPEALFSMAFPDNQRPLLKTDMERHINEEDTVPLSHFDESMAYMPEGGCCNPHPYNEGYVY
# Summary of the method: as §1
sequence,measurement,setting,value
TAATAG,binding signal,FLI1,"1.24 fold enrichment (6-mer frequency, TF over GST control)"
same,binding signal,ELK1,"1.15 fold enrichment (6-mer frequency, TF over GST control)"
same,binding signal,GABPA,"1.09 fold enrichment (6-mer frequency, TF over GST control)"
same,binding signal,ERG,"1.11 fold enrichment (6-mer frequency, TF over GST control)"
same,binding signal,ELF1,"1.2 fold enrichment (6-mer frequency, TF over GST control)"
same,binding signal,EHF,"1.25 fold enrichment (6-mer frequency, TF over GST control)"
same,binding signal,SPI1,"1.2 fold enrichment (6-mer frequency, TF over GST control)"
same,binding signal,SPIB,"1.29 fold enrichment (6-mer frequency, TF over GST control)"
same,binding signal,ELK3,"1.06 fold enrichment (6-mer frequency, TF over GST control)"
same,binding signal,FEV,"1.18 fold enrichment (6-mer frequency, TF over GST control)"
same,binding signal,ETV5,"1.21 fold enrichment (6-mer frequency, TF over GST control)"
same,binding signal,HSF1,"1.54 fold enrichment (6-mer frequency, TF over GST control)"
same,binding signal,SPIC,"1.39 fold enrichment (6-mer frequency, TF over GST control)"
same,binding signal,ELF4,"1.15 fold enrichment (6-mer frequency, TF over GST control)"
same,binding signal,ELK4,"1.19 fold enrichment (6-mer frequency, TF over GST control)"
same,binding signal,ETV2,"1.02 fold enrichment (6-mer frequency, TF over GST control)"
same,binding signal,ELF3,"1.06 fold enrichment (6-mer frequency, TF over GST control)"
same,binding signal,CRX,"1.94 fold enrichment (6-mer frequency, TF over GST control)"
same,binding signal,ETV1,"1.22 fold enrichment (6-mer frequency, TF over GST control)"
